Data: PubChem BioAssay (NCI)
Compounds without any hit were thinned out: in the full panel of roughly 83,000, 20% have a hit.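 Assay: single dose, 48 h. Readout: percent growth (0 = no net growth; negative = cell death). Active: <10.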 Activity calls are given as the source filed them.

system: OVCAR-4 ovarian; assay: NCI-60 one-dose screen, 48 h (100 = growth as untreated, 0 = no growth, -100 = all killed); details: 10 µM unless noted

SMILES | growth
CC(=O)Nc1ccc(O)c(C)c1 | 100% (inactive)
O=C(c1cccc(C(=O)c2ccc3c4c(cccc24)C(=O)N(c2ccccc2)C3=O)c1)c1ccc2c3c(cccc13)C(=O)N(c1ccccc1)C2=O | 77.4% (inactive)
Cc1ccc(S(=O)(=O)Oc2ccc3sc4c(CO)ccc(NCCN(C)C)c4c(=O)c3c2)cc1 | -97.9% [100 µM] (active)
O=C1NC(=O)/C(=C\c2ccncc2)N1 | 98.6% (inactive)
O=C(c1ccccc1O)N1CCCC1 | 109% (inactive)
C1Cc2onc(-c3noc4c3CCC4)c2C1 | 105% (inactive)
O=S(=O)(O)c1ccc(O)c(C2CCCCC2)c1 | 94.4% (inactive)
CNc1ccccc1C(=O)N/N=C/C=C/c1ccccc1 | 85.6% (inactive)
O=C(O)CC1=CCCCC1 | 100% (inactive)
CC(C)c1ccc(C(=O)OCCCl)cc1 | 104% (inactive)
CCCCCCCCNC(=O)C(C)C | 96.9% (inactive)
Cc1ccc(C)c2c1CCC2=O | 105% (inactive)
CC1(C)CCC(C)(C)NC(=S)N1 | 107% (inactive)
COc1ccc(/C=N/NC(=O)COCC(=O)N/N=C/c2ccc(OC)cc2)cc1 | 90.5% (inactive)
Cc1ccccc1NC(=O)Oc1ccc(Cl)cc1C(=O)c1ccccc1 | 102% (inactive)
CC(=O)c1cccs1 | 106% (inactive)
CSc1cnc2ccccc2n1 | 115% (inactive)
CCCC(OC(C)=O)c1ccc2c(c1)OCO2 (centres undefined) | 110% (inactive)
CC(C)N(C(=O)c1ccccc1)C(C)C | 109% (inactive)

SMILES | growth
O=C(O)c1ccc(OCc2ccccc2)cc1 | 102% (inactive)
COc1cc(C(=O)O)c(O)c(C(C)(C)C)c1 | 109% (inactive)
CC1(C)OC2C(CO)OC(n3ccc(=O)[nH]c3=O)C2O1 (centres undefined) | 115% (inactive)
Cc1cccnc1NC1OC(=O)c2ccccc21 (centres undefined) | 117% (inactive)
NS(=O)(=O)c1cc(=O)[nH]c(=O)[nH]1 | 110% (inactive)
CCC1CCC(C)NC1 (centres undefined) | 107% (inactive)
Cc1ccc2[nH]c3ccccc3c2c1 | 100% (inactive)
C=C1C(=O)C2CCN1CC2 | 101% (inactive)
C=CCNC(=S)N/C=C(/C(=O)c1ccccc1)c1ccccc1 | 110% (inactive)
CCc1ccccc1C(=O)N(CC)CC | 108% (inactive)
CN(C)CCOC(=O)Nc1ccc(Cc2ccc(NC(=O)OCCN(C)C)cc2)cc1 | 94.6% [100 µM] (inactive)
CC(C)NC(=O)OCc1c(COC(=O)NC(C)C)c(-c2ccc(Cl)cc2)n2c1CCC2 | 48.9% (inactive)
Nc1ccc2c(c1)Cc1cc(N)c(N)cc1-2 | 105% (inactive)
CCOC(=O)C(=O)CC(=O)c1ccccc1 | 104% (inactive)
CCNc1ncnc2[nH]ncc12 | 108% (inactive)
COc1nc(Nc2cccc(C(F)(F)F)c2)nc(OC)n1 | 105% (inactive)
CC(=O)c1cccc(O)c1 | 93.6% (inactive)
CC(C)c1ccccc1NC(=O)N1CCC(C(C)C)CC1 | 96.7% (inactive)

system: SK-OV-3 ovarian; assay: as above; details: 10 µM unless noted

SMILES | growth
CC(=O)Nc1ccc(O)c(C)c1 | 105% (inactive)
O=C(c1cccc(C(=O)c2ccc3c4c(cccc24)C(=O)N(c2ccccc2)C3=O)c1)c1ccc2c3c(cccc13)C(=O)N(c1ccccc1)C2=O | 102% (inactive)
Cc1ccc(S(=O)(=O)Oc2ccc3sc4c(CO)ccc(NCCN(C)C)c4c(=O)c3c2)cc1 | -85.1% [100 µM] (active)
O=C1NC(=O)/C(=C\c2ccncc2)N1 | 99.2% (inactive)
O=C(c1ccccc1O)N1CCCC1 | 95.8% (inactive)
C1Cc2onc(-c3noc4c3CCC4)c2C1 | 106% (inactive)
O=S(=O)(O)c1ccc(O)c(C2CCCCC2)c1 | 97.1% (inactive)
CNc1ccccc1C(=O)N/N=C/C=C/c1ccccc1 | 7.51% (active)
O=C(O)CC1=CCCCC1 | 117% (inactive)
CC(C)c1ccc(C(=O)OCCCl)cc1 | 101% (inactive)
CCCCCCCCNC(=O)C(C)C | 105% (inactive)
Cc1ccc(C)c2c1CCC2=O | 121% (inactive)
CC1(C)CCC(C)(C)NC(=S)N1 | 105% (inactive)
COc1ccc(/C=N/NC(=O)COCC(=O)N/N=C/c2ccc(OC)cc2)cc1 | 108% (inactive)
Cc1ccccc1NC(=O)Oc1ccc(Cl)cc1C(=O)c1ccccc1 | 95.4% (inactive)
CC(=O)c1cccs1 | 99% (inactive)
CSc1cnc2ccccc2n1 | 97.2% (inactive)
CCCC(OC(C)=O)c1ccc2c(c1)OCO2 (centres undefined) | 105% (inactive)
CC(C)N(C(=O)c1ccccc1)C(C)C | 114% (inactive)

SMILES | growth
O=C(O)c1ccc(OCc2ccccc2)cc1 | 98.8% (inactive)
COc1cc(C(=O)O)c(O)c(C(C)(C)C)c1 | 103% (inactive)
CC1(C)OC2C(CO)OC(n3ccc(=O)[nH]c3=O)C2O1 (centres undefined) | 99.3% (inactive)
Cc1cccnc1NC1OC(=O)c2ccccc21 (centres undefined) | 94.6% (inactive)
NS(=O)(=O)c1cc(=O)[nH]c(=O)[nH]1 | 108% (inactive)
CCC1CCC(C)NC1 (centres undefined) | 111% (inactive)
Cc1ccc2[nH]c3ccccc3c2c1 | 113% (inactive)
C=C1C(=O)C2CCN1CC2 | 105% (inactive)
C=CCNC(=S)N/C=C(/C(=O)c1ccccc1)c1ccccc1 | 110% (inactive)
CCc1ccccc1C(=O)N(CC)CC | 118% (inactive)
CN(C)CCOC(=O)Nc1ccc(Cc2ccc(NC(=O)OCCN(C)C)cc2)cc1 | 137% [100 µM] (inactive)
CC(C)NC(=O)OCc1c(COC(=O)NC(C)C)c(-c2ccc(Cl)cc2)n2c1CCC2 | 40.8% (inactive)
Nc1ccc2c(c1)Cc1cc(N)c(N)cc1-2 | 93.7% (inactive)
CCOC(=O)C(=O)CC(=O)c1ccccc1 | 111% (inactive)
CCNc1ncnc2[nH]ncc12 | 109% (inactive)
COc1nc(Nc2cccc(C(F)(F)F)c2)nc(OC)n1 | 97.9% (inactive)
CC(=O)c1cccc(O)c1 | 104% (inactive)
CC(C)c1ccccc1NC(=O)N1CCC(C(C)C)CC1 | 105% (inactive)
